Results as given in PubChem BioAssay.
Activity calls are given as the source filed them.

Key:
[1] = system: Human papillomavirus type 1a protein E7 (residues 44-93); test: small molecules binding HPV E7 44-93 – biochemical, small-molecule microarray, residues 44-93, 635 nm fluorescence, primary screen (AID 1108); details: fluorescence 635 nm, higher = more signal;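 also: E7 fragment applied at 1 µg/mL in TBST for 1 h at 4 C; score combines spot fluorescence with its signal to noise ratio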
[2] = hepatitis C replication reporter changes, two-sided – Huh7 cells, luciferase reporter, HCV replication inhibitor project, primary screen (AID 1109); details: Huh7 HCV replicon luciferase reporter, 48 h; higher = more signal;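 also: huh7 hepatoma cells harbouring a luciferase neomycin HCV replicon reporter; luciferase luminescence as measure of HCV replicon replication; test concentration not given here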
[3] = target: Left-right determination factor 2 (Homo sapiens) (UniProt O00292); test: small molecules binding LEFTY2 protein – biochemical, small-molecule microarray, 635 nm fluorescence scan, primary screen (AID 1110); details: higher = more signal
[4] = target: Calmodulin-1 (Homo sapiens) (UniProt P0DP23); test: small molecules binding calmodulin-1 with EGTA – biochemical, small-molecule microarray, Cy5-labelled CALM1, profiling panel (AID 1111); details: Cy5-CALM1 binding fluorescence, higher = more signal;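 also: labelled calmodulin applied in Tris saline Tween buffer holding calcium plus EGTA and DTT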
[5] = target: Calmodulin-1 (Homo sapiens) (UniProt P0DP23); test: small molecules binding Ca-loaded calmodulin-1 – biochemical, small-molecule microarray, Cy5-labelled CALM1, plus calcium, artefact control for SMM control-protein annotation, profiling panel (AID 1112); details: Cy5-CALM1 binding fluorescence, higher = more signal;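 also: score merges spot fluorescence with signal to noise from triplicate slides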
[6] = probe aWnt5a binding to arrayed compounds – biochemical, biotinylated probe, 635/667 nm fluorescence, primary screen (AID 1113); details: small-molecule microarray, higher = more signal;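 also: score merges 667 nm fluorescence intensity with signal-to-noise per printed feature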
[7] = probe aShh binding to arrayed compounds – biochemical, biotinylated probe, 635/667 nm fluorescence, primary screen (AID 1114); details: small-molecule microarray, higher = more signal;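 also: probe is biotin-labelled aShh protein from a stem cell growth factor screen; measures binding of labelled protein to compounds printed on the slide; score merges feature fluorescence at 667 nm with signal-to-noise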
[8] = probe aNog binding to arrayed compounds – biochemical, biotinylated probe, 635/667 nm fluorescence, primary screen (AID 1115); details: small-molecule microarray, higher = more signal;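 also: probe is biotinylated aNog protein used at 0.15 µg/mL for 1 h at 4 C; z-score combines 667 nm fluorescence of each spot with its signal to noise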
[9] = target: Torsin-1A-interacting protein 1 (Homo sapiens) (UniProt Q5JTV8); test: compound microarray binding of lysate hLAP1 – cell lysate, small-molecule microarray, COS7 lysate, 635/667 nm fluorescence, primary screen (AID 1116); details: 635 nm fluorescence, higher = more signal
[10] = target: Alpha-bungarotoxin (Bungarus multicinctus) (UniProt P60615); test: compounds binding labelled alpha-BTX control protein – biochemical, small-molecule microarray, Alexa647 label, 635/667 nm fluorescence, artefact control for SMM control protein annotation, profiling panel (AID 1117); details: alpha-BTX-A647 binding fluorescence, higher = more signal
[11] = target: Albumin (Bos taurus) (UniProt P02769); test: compounds binding labelled BSA control protein – biochemical, small-molecule microarray, Alexa647 label, 635/667 nm fluorescence, artefact control for SMM control protein annotation, profiling panel (AID 1118); details: BSA-A647 binding, fluorescence 635 nm, higher = more signal;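 also: score merges 667 nm emission intensity and signal-to-noise per printed compound spot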
[12] = probe aXIP binding to arrayed compounds – biochemical, NeuroSMM set, 635/667 nm fluorescence, primary screen (AID 1119); details: small-molecule microarray, higher = more signal, called active from +8 up or from −8 down;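 also: probe is the protein aXip251-270 applied at 1 µg/mL to compound-printed slides; binding of probe to printed compounds measured as 667 nm fluorescence plus signal to noise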
[13] = probe aNOTCH3 binding on compound microarray – biochemical, small-molecule microarray, 635/667 nm fluorescence, primary screen (AID 1120); details: higher = more signal;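 also: probe is a biotin-tagged antibody raised against NOTCH3 rather than NOTCH3 protein; score merges spot fluorescence near 667 nm with spot signal to noise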
[14] = probe aNOTCH2 binding on compound microarray – biochemical, small-molecule microarray, 635/667 nm fluorescence, primary screen (AID 1121); details: higher = more signal;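 also: score merges feature fluorescence read at 667 nm with its signal to noise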
[15] = target: Carbonic anhydrase 2 (Homo sapiens) (UniProt P00918); test: compounds binding carbonic anhydrase 2 – biochemical, small-molecule microarray, Alexa647-labelled CAII, profiling panel (AID 1122); details: CAII-A647 binding fluorescence, higher = more signal
[16] = COS7 lysate on small-molecule microarray, probe aHis, 635 nm (AID 1123); details: COS7 cell lysate, fluorescence, higher = more signal;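 also: z-score combines 667nm fluorescence intensity with signal-to-noise per printed compound spot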
[17] = probe aLAP1 signal on lysate-treated microarray – cell lysate, small-molecule microarray, COS7 lysate, primary screen (AID 1124); details: probe aLAP1, fluorescence, higher = more signal;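 also: lysate comes from COS7 cells expressing LAP1 and is applied at 0.3 µg/mL; score merges spot fluorescence near 667 nm with signal-to-noise over triplicate slides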
[18] = system: Sam68 (KHDRBS1); test: compounds binding KHDRBS1 protein – biochemical, small-molecule microarray, 635 nm fluorescence, primary screen (AID 1125); details: higher = more signal;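 also: score merges 667 nm channel intensity with signal to noise over triplicate slides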
[19] = system: Chordin-like protein 2 (CHRDL2); test: compounds binding chordin-like 2 – biochemical, small-molecule microarray, 635 nm fluorescence, primary screen (AID 1126); details: fluorescence 635 nm, higher = more signal;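 also: printed compound slides probed with Chrdl2 protein at 4 µg/mL for 1 h at 4 C; score merges 667 nm emission intensity with signal to noise over three replicate slides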
[20] = target: Concanavalin-A (Canavalia ensiformis) (UniProt P02866); test: compounds binding concanavalin A lectin – biochemical, small-molecule microarray, Alexa647 label, 635 nm, artefact control for SMM control protein annotation, primary screen (AID 1127); details: ConA-A647 binding fluorescence, higher = more signal;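 also: z combines 667 nm emission intensity with signal-to-noise across three replicate slides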
Sequence of Concanavalin-A (Canavalia ensiformis) (P02866 whole entry, looked up): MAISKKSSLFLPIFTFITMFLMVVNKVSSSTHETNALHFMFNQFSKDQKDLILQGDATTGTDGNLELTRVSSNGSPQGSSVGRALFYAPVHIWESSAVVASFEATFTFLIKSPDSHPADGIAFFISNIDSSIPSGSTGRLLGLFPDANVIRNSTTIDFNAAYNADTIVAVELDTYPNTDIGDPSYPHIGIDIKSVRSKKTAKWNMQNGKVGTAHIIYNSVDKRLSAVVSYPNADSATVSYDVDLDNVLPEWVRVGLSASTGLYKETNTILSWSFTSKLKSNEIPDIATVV

Sequence of Albumin (Bos taurus) (P02769 whole entry, looked up): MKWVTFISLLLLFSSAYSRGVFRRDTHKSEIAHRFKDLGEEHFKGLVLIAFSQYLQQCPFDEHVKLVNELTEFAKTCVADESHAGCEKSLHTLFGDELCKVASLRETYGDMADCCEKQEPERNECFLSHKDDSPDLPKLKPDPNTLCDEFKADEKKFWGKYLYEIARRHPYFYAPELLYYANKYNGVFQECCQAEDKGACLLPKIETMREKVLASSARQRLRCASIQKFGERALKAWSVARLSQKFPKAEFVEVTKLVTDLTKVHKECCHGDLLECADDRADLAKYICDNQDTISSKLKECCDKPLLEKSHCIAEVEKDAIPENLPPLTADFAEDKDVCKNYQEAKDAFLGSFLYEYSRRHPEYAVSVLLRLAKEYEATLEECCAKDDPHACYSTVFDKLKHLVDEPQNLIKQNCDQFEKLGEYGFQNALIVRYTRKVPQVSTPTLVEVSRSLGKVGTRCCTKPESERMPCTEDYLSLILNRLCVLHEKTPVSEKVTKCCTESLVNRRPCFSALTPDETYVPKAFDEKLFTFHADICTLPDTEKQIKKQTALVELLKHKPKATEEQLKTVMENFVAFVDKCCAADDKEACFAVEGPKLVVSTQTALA
Sequence of Left-right determination factor 2 (Homo sapiens) (O00292 whole entry, looked up): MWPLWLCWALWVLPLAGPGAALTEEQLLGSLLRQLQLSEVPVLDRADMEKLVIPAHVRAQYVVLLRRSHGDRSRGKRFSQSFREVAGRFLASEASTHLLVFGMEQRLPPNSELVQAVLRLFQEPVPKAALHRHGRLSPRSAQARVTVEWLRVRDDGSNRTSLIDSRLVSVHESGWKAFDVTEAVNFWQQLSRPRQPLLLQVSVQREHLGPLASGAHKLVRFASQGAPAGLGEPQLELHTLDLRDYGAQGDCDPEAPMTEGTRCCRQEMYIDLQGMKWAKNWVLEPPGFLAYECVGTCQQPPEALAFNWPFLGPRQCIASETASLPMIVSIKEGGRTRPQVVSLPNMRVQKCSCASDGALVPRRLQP
Sequence of Alpha-bungarotoxin (Bungarus multicinctus) (P60615 whole entry, looked up): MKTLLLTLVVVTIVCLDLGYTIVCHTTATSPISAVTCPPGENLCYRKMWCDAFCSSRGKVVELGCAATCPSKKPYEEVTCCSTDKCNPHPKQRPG
Sequence of Torsin-1A-interacting protein 1 (Homo sapiens) (Q5JTV8 whole entry, looked up): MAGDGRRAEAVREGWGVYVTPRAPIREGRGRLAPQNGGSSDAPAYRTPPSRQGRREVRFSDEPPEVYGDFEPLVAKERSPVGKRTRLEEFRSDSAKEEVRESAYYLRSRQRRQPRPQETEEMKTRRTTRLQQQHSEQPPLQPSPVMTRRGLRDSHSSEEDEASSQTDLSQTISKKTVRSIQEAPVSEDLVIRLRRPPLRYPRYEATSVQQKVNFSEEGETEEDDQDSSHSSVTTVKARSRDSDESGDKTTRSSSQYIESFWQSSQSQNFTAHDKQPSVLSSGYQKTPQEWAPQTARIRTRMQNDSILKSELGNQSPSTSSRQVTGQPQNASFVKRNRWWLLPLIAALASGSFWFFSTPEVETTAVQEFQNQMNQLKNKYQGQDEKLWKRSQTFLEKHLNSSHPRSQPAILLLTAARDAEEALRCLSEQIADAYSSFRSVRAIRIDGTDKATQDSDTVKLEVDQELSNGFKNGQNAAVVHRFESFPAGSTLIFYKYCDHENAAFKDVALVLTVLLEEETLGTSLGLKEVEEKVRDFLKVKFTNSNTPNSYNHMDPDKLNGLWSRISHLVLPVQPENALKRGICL

## O=C1[C@H]2[C@H]3[C@H](O)[C@H](O)CC(=NOCc4ccccc4)[C@H]3CC[C@H]2C(=O)N1c1cccc(Oc2ccccc2)c1
[1]
  composite z-score: 0.934
[2]
  z-score: 0.162
[3]
  composite z-score: 0.389
[4]
  composite z-score: 0.364
[5]
  composite z-score: -0.177
[6]
  composite z-score: 0.0145
[7]
  composite z-score: -0.16
[8]
  composite z-score: -0.305
[9]
  composite z-score: 0.683
[10]
  composite z-score: 0.684
[11]
  composite z-score: 0.442
[12]
  composite Z-score: -0.171 (inactive)
[13]
  composite z-score: 0.0793
[14]
  composite z-score: -0.161
[15]
  composite z-score: 0.144
[16]
  composite z-score: 1.14
[17]
  composite z-score: 0.229
[18]
  composite z-score: 1.05
[19]
  composite z-score: -0.0086
[20]
  composite z-score: 0.707

## Cc1cc2c(nc1C)CCCN2CC(C)ON=C1[C@H]2CCn3c(=O)n(-c4ccccc4)c(=O)n3[C@H]2[C@H](O)[C@@H]2O[C@H]12 (stereo not given in full)
[1]
  composite z-score: 0.862
[2]
  z-score: -3.29
[3]
  composite z-score: 0.377
[4]
  composite z-score: -0.135
[5]
  composite z-score: -0.458
[6]
  composite z-score: -0.0077
[7]
  composite z-score: 0.767
[8]
  composite z-score: 0.066
[9]
  composite z-score: 0.184
[10]
  composite z-score: 0.515
[11]
  composite z-score: 0.243
[12]
  composite Z-score: 0.506 (inactive)
[13]
  composite z-score: 0.173
[14]
  composite z-score: -0.0535
[15]
  composite z-score: 0.171
[16]
  composite z-score: 0.198
[17]
  composite z-score: 0.136
[18]
  composite z-score: 1.24
[19]
  composite z-score: 0.647
[20]
  composite z-score: 0.367

## COCCOC(=O)N1C(=O)[C@@]2(c3cc(C#Cc4ccc(OC)cc4)ccc31)[C@H](C(=O)N1CCN(c3ncccn3)CC1)[C@H]1C(=O)O[C@H](c3ccccc3)[C@H](c3ccccc3)N1[C@@H]2c1ccc(OCCO)cc1
[1]
  composite z-score: 1.4
[2]
  z-score: -1.56
[3]
  composite z-score: 0.64
[4]
  composite z-score: 0.766
[5]
  composite z-score: 0.397
[6]
  composite z-score: 0.101
[7]
  composite z-score: -0.229
[8]
  composite z-score: 1.26
[9]
  composite z-score: -0.109
[10]
  composite z-score: 0.598
[11]
  composite z-score: -0.447
[12]
  composite Z-score: 0.549 (inactive)
[13]
  composite z-score: 0.311
[14]
  composite z-score: 0.0966
[15]
  composite z-score: 0.31
[16]
  composite z-score: 1.1
[17]
  composite z-score: 0.634
[18]
  composite z-score: 0.556
[19]
  composite z-score: 0.792
[20]
  composite z-score: 1.08

## CCc1cc2c(nc1CC)CCN(CCC(C)=NOC[C@@H](O)[C@H]1O[C@@H]3OC(C)(C)O[C@@H]3[C@H]1O)C2
[1]
  composite z-score: 0.176
[2]
  z-score: -1.59
[3]
  composite z-score: 0.317
[4]
  composite z-score: 1.68
[5]
  composite z-score: 0.0363
[6]
  composite z-score: -0.0607
[7]
  composite z-score: -0.16
[8]
  composite z-score: -0.238
[9]
  composite z-score: 0.455
[10]
  composite z-score: 0.677
[11]
  composite z-score: 0.424
[12]
  composite Z-score: 0.386 (inactive)
[13]
  composite z-score: -0.0111
[14]
  composite z-score: -0.0891
[15]
  composite z-score: 0.213
[16]
  composite z-score: 0.421
[17]
  composite z-score: -0.0959
[18]
  composite z-score: 0.398
[19]
  composite z-score: 0.382
[20]
  composite z-score: 0.971

## CO[C@H]1COC(=O)[C@H](C)COC(=O)CC=C[C@@H](C)[C@H](OC)COC(=O)CC=C[C@@H]1C
[1]
  composite z-score: -0.797
[2]
  z-score: -0.265
[3]
  composite z-score: 1.15
[4]
  composite z-score: -0.556
[5]
  composite z-score: -1.28
[6]
  composite z-score: -0.0944
[7]
  composite z-score: -0.0709
[8]
  composite z-score: -0.158
[9]
  composite z-score: -0.0635
[10]
  composite z-score: -0.289
[11]
  composite z-score: -0.991
[12]
  composite Z-score: -0.222 (inactive)
[13]
  composite z-score: -0.132
[14]
  composite z-score: -0.164
[15]
  composite z-score: -0.405
[16]
  composite z-score: -0.602
[17]
  composite z-score: -0.142
[18]
  composite z-score: -0.0288
[19]
  composite z-score: 1.4
[20]
  composite z-score: 0.184

## CCN1C(=O)[C@H]2[C@H]3[C@H](O)[C@H](O)CC(=NOC(C)CN4CCCCc5nc(C)c(C)cc54)[C@@H]3CC[C@H]2C1=O (stereo not given in full)
[1]
  composite z-score: -0.504
[2]
  z-score: -1.17
[3]
  composite z-score: 0.905
[4]
  composite z-score: -2.14
[5]
  composite z-score: -1.31
[6]
  composite z-score: -0.184
[7]
  composite z-score: 0.0796
[8]
  composite z-score: -0.0489
[9]
  composite z-score: -0.401
[10]
  composite z-score: -0.294
[11]
  composite z-score: -0.428
[12]
  composite Z-score: -0.467 (inactive)
[13]
  composite z-score: -0.0511
[14]
  composite z-score: -0.0539
[15]
  composite z-score: -0.144
[16]
  composite z-score: -0.144
[17]
  composite z-score: 0.0096
[18]
  composite z-score: 0.238
[19]
  composite z-score: 1.22
[20]
  composite z-score: -0.0891

## CCCNC(=O)OC[C@H]1O[C@H](CCON=C[C@@H](OC)[C@H](C)C=CCC(=O)OC)C=C[C@@H]1Oc1ccc(OC)cc1
[1]
  composite z-score: 0.0209
[2]
  z-score: -1.72
[3]
  composite z-score: 0.453
[4]
  composite z-score: -1.81
[5]
  composite z-score: -0.848
[6]
  composite z-score: -0.119
[7]
  composite z-score: -0.01
[8]
  composite z-score: -0.318
[9]
  composite z-score: 0.322
[10]
  composite z-score: 0.908
[11]
  composite z-score: -1.05
[12]
  composite Z-score: -0.431 (inactive)
[13]
  composite z-score: 0.142
[14]
  composite z-score: -0.192
[15]
  composite z-score: 0.0769
[16]
  composite z-score: 0.438
[17]
  composite z-score: 0.325
[18]
  composite z-score: 0.693
[19]
  composite z-score: 1.16
[20]
  composite z-score: -1.26

## O=C1CCCC2OC12C(O)CCc1ccccc1 (stereo not given)
[1]
  composite z-score: -0.118
[2]
  z-score: -0.862
[3]
  composite z-score: 0.585
[4]
  composite z-score: -0.429
[5]
  composite z-score: -0.552
[6]
  composite z-score: 0.0516
[7]
  composite z-score: -0.206
[8]
  composite z-score: -0.175
[9]
  composite z-score: 0.0788
[10]
  composite z-score: 0.176
[11]
  composite z-score: -0.0592
[12]
  composite Z-score: 0.319 (inactive)
[13]
  composite z-score: -0.0581
[14]
  composite z-score: -0.185
[15]
  composite z-score: -0.22
[16]
  composite z-score: -0.324
[17]
  composite z-score: -0.2
[18]
  composite z-score: 0.17
[19]
  composite z-score: 0.594
[20]
  composite z-score: 0.594

## COC(=O)[C@H](C)NC(=O)CCC1CC(OC(=O)NCc2cccc3ccccc23)CC2(CCCC(COC(=O)NCCc3ccc(Cl)cc3)O2)O1 (stereo not given in full)
[1]
  composite z-score: 0.953
[2]
  z-score: -1.05
[3]
  composite z-score: 0.451
[4]
  composite z-score: 0.866
[5]
  composite z-score: -0.0789
[6]
  composite z-score: -0.0075
[7]
  composite z-score: -0.138
[8]
  composite z-score: -0.213
[9]
  composite z-score: 0.33
[10]
  composite z-score: 0.171
[11]
  composite z-score: 0.147
[12]
  composite Z-score: 0.108 (inactive)
[13]
  composite z-score: -0.176
[14]
  composite z-score: -0.0868
[15]
  composite z-score: 0.535
[16]
  composite z-score: 0.631
[17]
  composite z-score: -0.422
[18]
  composite z-score: 1.23
[19]
  composite z-score: -0.0578
[20]
  composite z-score: 0.946
